Among all 410,000 compounds or so, about 7,200 (1.8%) were called active. Inconclusive results (about 7%) are left out. This is one part of a sample in which actives are shown more often than they occur. A number with no mark means an inactive call. Calls follow the shape of the dose curve; as a rule, active = well fitted activation curve with a large enough effect; inconclusive = small, poorly fitted or top-dose-only effect, or another doubt; inactive = no such curve, though single readings can be large or run the other way.
assay: qHTS of TDP-43 Inhibitors; settings: TDP-43 expressing yeast growth rescue, BacTiter-Glo, 24 h; series mostly up to 46.1 µM; growth rescue (activation): at the top concentration; also: nearly all actives have a fitted effect of over 50% in size; as to growth rescue (activation): % of control where 0% means no effect
From the text: The goal of this project is to identify new chemical probes capable of reversing the toxicity associated with TDP-43 which is associated with frontotemporal lobar degeneration and amyotrophic lateral sclerosis. These compounds will provide a complementary approach to deciphering the tangled mechanisms of toxicity and protection that we have uncovered through genome-wide genetic screens and are beginning to uncover in a large-scale proteomics analysis with mass spectroscopy.
To this end, a miniaturized assay was developed to be screened against the Molecular Libraries Small Molecule Repository (MLSMR) to discover TDP-43 inhibitors. Please note that in the set-up this yeast-based assay compounds that inhibit as TDP-43, have a read-out as activators.
NIH Chemical Genomics Center [NCGC]
NIH Molecular Libraries Probe Centers Network [MLPCN]
Assay Submitter (PI): Susan Lindquist, Whitehead Institute/MIT
Dispense 2.5 microL yeast galactose medium per 1536-well plate, pin compound, dispense 2.5 microL TDP-43 expressing yeast in galactose medium at OD600=0.02 (pregrown in raffinose medium to mid-log phase) per well, incubate for 24 hr at 30 deg C, and cell growth will be measured using 5 microL of Bactiter/Glo reagent to entire plate and read using Luminescence Protocol in ViewLux.
Potency is read from the fitted curve at half-maximal effect.

Row | Structure (SMILES) | growth rescue (activation) | Potency
1 | N#Cc1ccc(Cn2cc(C(=O)c3ccco3)c3ccccc32)cc1 |  | 17.8 µM (active)
2 | CCOC(=O)[C@]12Cc3cc(OC)ccc3[C@H]1N(C(C)C)C(=O)c1ccccc12 | -64.3% | 
3 | Cc1nc2ccccc2c(=O)n1-c1ccc(Cl)cc1Cl |  | 15.8 µM (active)
4 | Cc1cc(N2C(=O)C3CCCN3C2c2ccc(Cl)c(Cl)c2)no1 (stereo not drawn) | 16.4% | 
5 | O=C(Nc1ccc(Cl)cc1C(=O)c1ccccc1)c1cc(Cl)cc(Cl)c1 | -4.61% | 
6 | O=c1c2ccccc2nc(CBr)n1-c1ccc(Cl)cc1 | -19.6% | 
7 | O=C1/C(=C\c2ccc3c(c2)OCO3)N2CCC1CC2 | -14.1% | 
8 | Cc1ccc(-n2c(C)cc(/C=C3\C(=O)NC(=O)N(C)C3=O)c2C)cc1C | 15.2% | 
9 | O=C(C1CCN(S(=O)(=O)c2ccc(Br)s2)CC1)N1CCN(c2ccccc2)CC1 | 0% | 
10 | c1cc2c(cc1CCNC1CCCCCC1)OCO2 | 3.13% | 
11 | CNCC[C@H](Oc1ccc(C(F)(F)F)cc1)c1ccccc1 | 13.1% | 
12 | C[N+]1(C)CCOC(O)(c2ccc(-c3ccc(C4(O)C[N+](C)(C)CCO4)cc3)cc2)C1 (stereo not drawn) |  | 5.01 µM (active)
13 | Cc1ccc(NC(=O)N(Cc2ccc3c(c2)OCO3)C2CCN(Cc3ccccc3)CC2)cc1F | 0.85% | 
14 | O=C(NC1CCCCC1)N1Cc2cc(N3CCCCC3)ccc2-n2nncc2C1 | 8.16% | 
15 | CN(C(=O)c1cccc(NC(=O)Cc2cccc([N+](=O)[O-])c2)c1)C1CCCCC1 | -14.5% | 
16 | c1cc2c(c(NC3=NCCCS3)c1)CCCC2 | 5.1% | 
17 | Nc1ccc(Cc2ccc(N)c(Cl)c2)cc1Cl |  | 12.6 µM (active)
18 | Cc1nn(-c2ccccc2)c(C)c1NC(=O)COC(=O)Cc1ccccc1 | 5.52% | 
19 | COC(=O)C1=C(c2ccc(F)cc2OCc2ccccc2)C[C@@H]2CC[C@H]1N2C(=O)NCc1ccc(OC)c(OC)c1 | 19.4% | 
20 | Cc1cc(=O)oc2c(C)c(OCC(=O)N3CCN(Cc4ccc5c(c4)OCO5)CC3)ccc12 | -20.2% | 
21 | CCOC(=O)c1c(-c2ccccc2)oc2ccc(OC(=O)N(C)C)cc12 | 7.35% | 
22 | c1ccc(CC2CCCCN2)cc1 (stereo not drawn) | 1.64% | 
23 | O=C(CCC(=O)N1C[C@H]2C[C@@H](C1)c1cccc(=O)n1C2)NCc1ccccc1C(F)(F)F | 17.2% | 
24 | O=c1[nH]c2ccccc2n1C1CCN(C(c2ccnc3ccccc23)c2nnnn2Cc2ccccc2)CC1 (stereo not drawn) | 10.3% | 
25 | CCOC(=O)C1CN(C)CCC1=O (stereo not drawn) | 5.32% | 
26 | Cn1c(C(=O)N2CCC(C(=O)N3CCC4(CC3)OCCO4)CC2)cc2sccc21 | -14.1% | 
27 | c1cc2c(cc1[C@H]1OC[C@H]3[C@@H]1CO[C@@H]3c1ccc3c(c1)OCO3)OCO2 |  | 11.2 µM (active)
28 | NC(=O)Cn1cc(C(=O)c2ccccc2F)c2ccccc21 | 15.2% | 
